# Activity calls are given as the source filed them.
# How the values were obtained:
# Albumin (Bos taurus) = Albumin (Bos taurus) (UniProt P02769); assay: bovine serum albumin binders on microarray, profiling panel, artefact control for SMM control protein annotation, biochemical, small-molecule microarray, Alexa647 label, 635/667 nm fluorescence (AID 1118); details: BSA-A647 binding, fluorescence 635 nm, higher = more signal;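 further: score merges 667 nm emission intensity and signal-to-noise per printed compound spot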
# Albumin (Bos taurus), sequence (P02769 whole entry, looked up): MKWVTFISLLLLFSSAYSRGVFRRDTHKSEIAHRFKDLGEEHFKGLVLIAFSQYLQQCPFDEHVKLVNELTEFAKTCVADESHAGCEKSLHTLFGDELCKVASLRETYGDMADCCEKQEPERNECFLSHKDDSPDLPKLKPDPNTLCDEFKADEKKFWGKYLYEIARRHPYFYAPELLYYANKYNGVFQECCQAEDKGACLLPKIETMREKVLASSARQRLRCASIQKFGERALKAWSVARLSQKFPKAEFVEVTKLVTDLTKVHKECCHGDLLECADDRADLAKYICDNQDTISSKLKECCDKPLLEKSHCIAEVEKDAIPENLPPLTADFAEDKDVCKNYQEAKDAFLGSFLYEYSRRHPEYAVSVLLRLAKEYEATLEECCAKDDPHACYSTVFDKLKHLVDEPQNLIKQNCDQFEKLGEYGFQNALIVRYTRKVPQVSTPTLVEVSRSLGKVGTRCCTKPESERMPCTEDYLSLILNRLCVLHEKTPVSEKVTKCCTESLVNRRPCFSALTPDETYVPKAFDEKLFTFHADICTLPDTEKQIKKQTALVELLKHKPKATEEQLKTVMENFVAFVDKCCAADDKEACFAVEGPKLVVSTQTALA
# [1] = small-molecule microarray binders of probe aXIP, primary screen, biochemical, NeuroSMM set, 635/667 nm fluorescence (AID 1119); details: higher = more signal, called active from +8 up or from −8 down;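 further: probe is the protein aXip251-270 applied at 1 µg/mL to compound-printed slides; binding of probe to printed compounds measured as 667 nm fluorescence plus signal to noise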
# [2] = small-molecule binders of probe aNOTCH3, primary screen, biochemical, small-molecule microarray, 635/667 nm fluorescence (AID 1120); details: higher = more signal;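 further: probe is a biotin-tagged antibody raised against NOTCH3 rather than NOTCH3 protein; score merges spot fluorescence near 667 nm with spot signal to noise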
# [3] = small-molecule binders of probe aNOTCH2, primary screen, biochemical, small-molecule microarray, 635/667 nm fluorescence (AID 1121); details: higher = more signal;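 further: score merges feature fluorescence read at 667 nm with its signal to noise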
# [4] = target: Carbonic anhydrase 2 (Homo sapiens) (UniProt P00918); assay: CAII small-molecule binders, profiling panel, biochemical, small-molecule microarray, Alexa647-labelled CAII (AID 1122); details: CAII-A647 binding fluorescence, higher = more signal
# [5] = COS7 lysate on small-molecule microarray, probe aHis, 635 nm (AID 1123); details: COS7 cell lysate, fluorescence, higher = more signal;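 further: z-score combines 667nm fluorescence intensity with signal-to-noise per printed compound spot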
# [6] = compound binding in COS7 lysate, probe aLAP1, primary screen, cell lysate, small-molecule microarray (AID 1124); details: probe aLAP1, fluorescence, higher = more signal;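 further: lysate comes from COS7 cells expressing LAP1 and is applied at 0.3 µg/mL; score merges spot fluorescence near 667 nm with signal-to-noise over triplicate slides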
# Sam68 (KHDRBS1) = assay: Sam68 small-molecule binders, primary screen, biochemical, small-molecule microarray, 635 nm fluorescence (AID 1125); details: small-molecule microarray binding, higher = more signal;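 further: score merges 667 nm channel intensity with signal to noise over triplicate slides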
# [7] = tested on: Chordin-like protein 2 (CHRDL2); assay: CHRDL2 small-molecule binders, primary screen, biochemical, small-molecule microarray, 635 nm fluorescence (AID 1126); details: small-molecule microarray binding, fluorescence 635 nm; higher = more signal;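 further: printed compound slides probed with Chrdl2 protein at 4 µg/mL for 1 h at 4 C; score merges 667 nm emission intensity with signal to noise over three replicate slides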
# [8] = target: Concanavalin-A (Canavalia ensiformis) (UniProt P02866); assay: ConA small-molecule binders, primary screen, artefact control for SMM control protein annotation, biochemical, small-molecule microarray, Alexa647 label, 635 nm (AID 1127); details: ConA-A647 binding fluorescence, higher = more signal;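 further: z combines 667 nm emission intensity with signal-to-noise across three replicate slides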
# Concanavalin-A (Canavalia ensiformis), sequence (P02866 whole entry, looked up): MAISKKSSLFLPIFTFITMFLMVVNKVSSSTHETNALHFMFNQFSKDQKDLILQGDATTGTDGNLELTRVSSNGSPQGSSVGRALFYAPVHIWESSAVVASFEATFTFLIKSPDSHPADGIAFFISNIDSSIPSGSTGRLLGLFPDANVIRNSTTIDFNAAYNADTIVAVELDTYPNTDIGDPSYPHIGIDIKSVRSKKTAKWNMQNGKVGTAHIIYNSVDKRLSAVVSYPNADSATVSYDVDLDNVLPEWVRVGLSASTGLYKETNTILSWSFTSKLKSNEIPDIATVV
# [9] = anti-His antibody binders, primary screen, artefact control for SMM control protein annotation, biochemical, small-molecule microarray, 635 nm fluorescence (AID 1128); details: anti-His Alexa647 antibody binding, higher = more signal;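 further: score merges feature fluorescence with signal-to-noise for each printed compound spot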
# [10] = tested on: Human papillomavirus type 1a E7 protein (residues 1-88); assay: HPV1a E7 small-molecule binders, primary screen, biochemical, small-molecule microarray, residues 1-88, 635 nm (AID 1129); details: small-molecule microarray binding, fluorescence 635 nm; higher = more signal
# [11] = target: Focal adhesion kinase 1 (Homo sapiens) (UniProt Q05397); assay: small-molecule microarray binders of FAK, primary screen, biochemical, 635/667 nm fluorescence, BSA, DTT (AID 1130); details: PTK2 binding, 635 nm fluorescence, higher = more signal;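 further: composite of spot emission at 667 nm and signal to noise over triplicate slides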
# Focal adhesion kinase 1 (Homo sapiens), sequence (Q05397 whole entry, looked up): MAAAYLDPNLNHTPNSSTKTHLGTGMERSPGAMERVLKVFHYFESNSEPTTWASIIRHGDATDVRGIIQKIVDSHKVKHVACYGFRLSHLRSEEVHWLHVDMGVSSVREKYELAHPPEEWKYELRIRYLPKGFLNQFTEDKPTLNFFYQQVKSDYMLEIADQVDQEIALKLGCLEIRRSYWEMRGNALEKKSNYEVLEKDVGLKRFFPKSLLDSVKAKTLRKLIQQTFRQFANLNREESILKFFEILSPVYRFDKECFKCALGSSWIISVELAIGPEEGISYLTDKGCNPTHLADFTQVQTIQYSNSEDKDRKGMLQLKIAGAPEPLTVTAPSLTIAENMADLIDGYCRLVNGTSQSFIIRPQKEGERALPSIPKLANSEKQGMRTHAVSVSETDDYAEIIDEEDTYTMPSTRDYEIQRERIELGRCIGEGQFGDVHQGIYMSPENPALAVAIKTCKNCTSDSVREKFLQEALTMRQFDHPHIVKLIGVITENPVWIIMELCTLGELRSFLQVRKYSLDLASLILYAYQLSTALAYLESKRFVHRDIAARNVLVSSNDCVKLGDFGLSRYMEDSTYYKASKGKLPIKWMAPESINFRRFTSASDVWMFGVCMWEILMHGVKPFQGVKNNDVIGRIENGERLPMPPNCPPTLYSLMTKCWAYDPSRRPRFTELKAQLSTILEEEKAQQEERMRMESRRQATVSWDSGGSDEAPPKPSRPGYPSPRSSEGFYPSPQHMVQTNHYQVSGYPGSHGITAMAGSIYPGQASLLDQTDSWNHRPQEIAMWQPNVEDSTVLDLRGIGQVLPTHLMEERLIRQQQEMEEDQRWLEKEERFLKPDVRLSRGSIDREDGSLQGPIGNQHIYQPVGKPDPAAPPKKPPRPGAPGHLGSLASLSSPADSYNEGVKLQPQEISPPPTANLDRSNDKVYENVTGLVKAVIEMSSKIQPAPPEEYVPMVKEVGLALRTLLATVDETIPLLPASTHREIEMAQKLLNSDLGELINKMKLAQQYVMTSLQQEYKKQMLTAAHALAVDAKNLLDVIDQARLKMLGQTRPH
# [12] = tested on: Fibrinogen (Alexa647-labelled); assay: fibrinogen binders on compound microarrays, profiling panel, artefact control for SMM control-protein annotation, biochemical, small-molecule microarray, 635/667 nm fluorescence (AID 1131); details: fibrinogen-A647 binding fluorescence, higher = more signal;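 further: z-score merges 667 nm fluorescence with per-spot signal-to-noise over triplicate slides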
# [13] = target: Follistatin (Homo sapiens) (UniProt P19883); assay: follistatin binders on small-molecule microarrays, primary screen, biochemical, small-molecule microarray, 635/667 nm fluorescence (AID 1132); details: FST binding, 635 nm fluorescence, higher = more signal
# Follistatin (Homo sapiens), sequence (P19883 whole entry, looked up): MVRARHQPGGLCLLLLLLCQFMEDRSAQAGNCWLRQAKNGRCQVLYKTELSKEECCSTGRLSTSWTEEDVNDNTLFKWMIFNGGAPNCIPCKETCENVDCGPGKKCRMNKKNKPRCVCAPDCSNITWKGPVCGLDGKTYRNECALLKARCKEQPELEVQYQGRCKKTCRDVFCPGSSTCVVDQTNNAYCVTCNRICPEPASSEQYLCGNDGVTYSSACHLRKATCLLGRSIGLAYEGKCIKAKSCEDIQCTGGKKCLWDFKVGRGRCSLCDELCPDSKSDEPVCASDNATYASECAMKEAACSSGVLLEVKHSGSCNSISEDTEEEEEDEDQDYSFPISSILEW
# [14] = target: Fibroblast growth factor 2 (Homo sapiens) (UniProt P09038); assay: FGF2 binders on small-molecule microarrays, primary screen, biochemical, small-molecule microarray, 635/667 nm fluorescence (AID 1133); details: small-molecule microarray binding, FGF2, fluorescence 635/667; higher = more signal
# Fibroblast growth factor 2 (Homo sapiens), sequence (P09038 whole entry, looked up): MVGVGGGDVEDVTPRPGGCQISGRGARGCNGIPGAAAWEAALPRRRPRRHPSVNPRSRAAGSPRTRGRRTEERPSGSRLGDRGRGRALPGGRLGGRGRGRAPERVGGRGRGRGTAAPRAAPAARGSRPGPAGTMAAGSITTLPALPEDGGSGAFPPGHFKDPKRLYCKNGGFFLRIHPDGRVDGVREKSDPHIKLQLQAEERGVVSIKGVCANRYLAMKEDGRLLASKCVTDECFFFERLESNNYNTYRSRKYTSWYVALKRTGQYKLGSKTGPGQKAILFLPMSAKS
# [15] = mitochondrial membrane potential change in A549 cells, profiling panel, cell-based, JC-1 fluorescence, basal, 24 h, 100 nL (AID 1138); details: higher = more signal;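 further: A549 lung adenocarcinoma cells under basal conditions with no added stimulus; test concentration not given here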
# Lefty1 = Lefty1 binders on small-molecule microarrays, primary screen, biochemical, small-molecule microarray, 635/667 nm fluorescence (AID 1139); details: small-molecule microarray binding, fluorescence 635/667; higher = more signal
# [16] = tested on: wheat germ agglutinin (Triticum aestivum), Alexa647-labelled; assay: wheat germ agglutinin binders on compound microarrays, profiling panel, artefact control for SMM control-protein annotation, biochemical, small-molecule microarray, 635/667 nm fluorescence (AID 1140); details: WGA-A647 binding, 635 nm fluorescence, higher = more signal;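 further: score merges 667 nm feature emission with signal to noise over triplicate slides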
# [17] = target: Luciferin 4-monooxygenase (Photinus pyralis) (UniProt P08659); assay: firefly luciferase enzyme inhibitors, primary screen, biochemical, luminescence, purified enzyme, 2006 set (AID 1141); details: SteadyGlo luminescence, 30 min, higher = more signal, called active from +8 up or from −8 down;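 further: cell-free assay with purified firefly luciferase at 100 ng per well in PBS; test concentration not given here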
# Luciferin 4-monooxygenase (Photinus pyralis), sequence (P08659 whole entry, looked up): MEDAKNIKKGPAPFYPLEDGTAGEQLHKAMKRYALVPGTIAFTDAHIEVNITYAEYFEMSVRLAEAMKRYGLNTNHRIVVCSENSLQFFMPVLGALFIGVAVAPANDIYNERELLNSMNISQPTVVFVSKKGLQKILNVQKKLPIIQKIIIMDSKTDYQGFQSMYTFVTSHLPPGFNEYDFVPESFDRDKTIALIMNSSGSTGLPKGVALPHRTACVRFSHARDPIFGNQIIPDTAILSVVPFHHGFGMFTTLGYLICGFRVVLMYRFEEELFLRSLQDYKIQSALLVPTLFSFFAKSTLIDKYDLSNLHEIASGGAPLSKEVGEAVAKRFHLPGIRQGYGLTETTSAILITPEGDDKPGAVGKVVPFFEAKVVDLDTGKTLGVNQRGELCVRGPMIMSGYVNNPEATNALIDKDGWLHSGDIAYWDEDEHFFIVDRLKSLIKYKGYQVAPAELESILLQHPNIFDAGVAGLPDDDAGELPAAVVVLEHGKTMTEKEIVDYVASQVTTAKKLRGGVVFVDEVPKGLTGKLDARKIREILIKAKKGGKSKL
SMILES,composite z-score (Albumin (Bos taurus)),composite Z-score [1],composite z-score [2],composite z-score [3],composite z-score [4],composite z-score [5],composite z-score [6],composite z-score (Sam68 (KHDRBS1)),composite z-score [7],composite z-score [8],composite z-score [9],composite z-score [10],composite z-score [11],composite z-score [12],composite z-score [13],composite z-score [14],z-score [15],composite z-score (Lefty1),composite z-score [16],z-score [17]
CN(C)CCCC[C@@H]1NC(=O)[C@H]2C[C@@H](C(=O)NCCCCCCN)[C@@H](c3ccc(O)cc3)N2C1=O,0.887,0.37 (inactive),0.665,0.419,0.35,1.48,1.09,1.28,1.04,1.04,2.07,1.09,0.333,0.977,1.41,1.82,0.462,1.67,1.03,0.498 (inactive)
O=C(OCc1ccccc1)C1=CCC2c3[nH]c4ccccc4c3C(=O)C1N2S(=O)(=O)c1ccccc1[N+](=O)[O-] (stereo not given),0.994,0.0421 (inactive),0.6,0.285,0.777,2.61,0.335,1.06,-0.328,0.996,1.28,1.26,-0.134,0.906,1.11,0.491,-2.71,0.5,0.743,0.895 (inactive)
C=CCN1C(=O)[C@]2(O[C@H](CCn3cc([C@H](O)c4ccccc4)nn3)[C@@H]([Si](C)(C)c3ccc(OC)cc3)[C@@H]2C)c2ccccc21,-0.0698,0.0503 (inactive),-0.253,-0.156,-0.238,-0.011,0.0809,-0.776,-0.278,-0.847,-0.435,-0.723,-0.458,-1.07,-0.696,-0.403,-0.156,-0.581,0.417,0.184 (inactive)
COCCOC(=O)N1C(=O)[C@@]2(c3cc(C#CC4(O)CCCCCC4)ccc31)[C@H](c1ccc(OCCO)cc1)N1[C@H](c3ccccc3)[C@H](c3ccccc3)OC(=O)[C@H]1[C@@H]2C(=O)N1CCN(c2ncccn2)CC1,0.716,-0.232 (inactive),0.0026,-0.146,0.497,1.46,-0.163,1.3,0.34,1.13,1.39,1.21,0.333,0.956,1.03,0.758,-1.1,0.651,0.458,-0.606 (inactive)
O[C@@H](Cc1ccccc1)[C@H]1C2C=CCCC=C2CN1Cc1cccc(Cl)c1 (stereo not given in full),0.478,0.0338 (inactive),0.361,0.0018,0.385,0.822,0.536,1.31,0.595,0.609,1.21,1.14,0.184,0.675,1.24,0.688,0.182,1.41,0.593,-1.89 (inactive)
COC(=O)[C@@]1(Cc2ccc(OC)cc2)[C@H]2c3cc(C(=O)N(C)C)n(Cc4ccccn4)c3C[C@H]2CN1C(=O)c1ccccc1,0.972,0.655 (inactive),0.0674,0.293,0.89,3.14,1.03,-0.0453,-0.855,-0.0204,1.57,0.451,1.44,0.547,-0.363,-0.567,0.332,-0.805,1.35,1.6 (inactive)
C=C(COC)/C(=C/C[C@@H](OC(=O)c1ccncc1)c1ccc(CO)o1)c1cc(C(=O)OC)ccc1OC,0.0436,-0.0882 (inactive),0.0979,-0.104,0.482,0.641,1.46,1.31,1.1,1.14,0.68,1.24,0.987,0.933,1.46,1.92,0.526,1.64,0.707,-1.83 (inactive)
COCCOC(=O)N1C(=O)[C@@]2(c3cc(C#CCCO)ccc31)[C@H](C(N)=O)[C@H]1C(=O)O[C@H](c3ccccc3)[C@H](c3ccccc3)N1[C@@H]2c1ccc(O)cc1,0.205,-0.516 (inactive),-0.159,-0.118,0.463,0.387,0.505,0.0991,-0.464,-0.332,-0.0637,-0.469,-0.167,0.141,-0.15,0.0091,0.0757,-0.431,0.115,-0.381 (inactive)
C=C(COC)C(=O)CC[C@@H](OC(C)=O)c1ccc(CO)o1,-0.0861,0.365 (inactive),-0.0311,0.169,0.662,-0.137,-0.311,0.298,1.13,0.0796,-0.555,-0.724,-0.285,0.966,1.33,1.32,-0.57,1.73,0.397,-1.15 (inactive)
CCOC(=O)C[C@H]1[C@H](OC(=O)c2ccc(C(=O)c3ccccc3)cc2)[C@@H](NC(=O)c2ccccc2)c2cc(OCCCO)ccc2N1C(=O)Cc1ccc(OC)cc1,0.346,0.713 (inactive),0.0242,-0.0624,0.0172,0.445,-0.171,0.226,0.0542,0.163,-0.239,-0.158,0.0147,0.204,0.0257,-0.358,2.33,0.545,-0.0653,-0.863 (inactive)
CC(C)OC(=O)C=C1C[C@@H](c2ccccn2)O[C@@H](c2ccccn2)O1,-0.47,0.92 (inactive),0.0942,-0.12,0.775,0.407,1.32,0.216,1.49,-0.333,0.772,-0.0007,-0.19,0.0108,1.34,0.935,0.0752,1.53,0.372,0.633 (inactive)
